Measurements from the supplement of paper PMC13380429.

Test system: Vero E6 infected with SARS-CoV-2
Assay: inhibition of SARS-CoV-2 cytopathic effect; higher = more antiviral protection, active = above 15
Details: 48 h

Measured: inhibition of SARS-CoV-2 cytopathic effect

O=C1NC(=S)NC(=O)C1C(=O)Nc1ccccc1 [merbarone]
inactive: 1 nM -0.86% | 8.33 nM -1.86% | 100 nM -0.15% | 833.33 nM -0.03% | 10000 nM 1.95%

O=S1(=O)N[C@H]2CCCN2c2ccccc21
inactive: 1 nM -9.82% | 8.33 nM -6.86% | 100 nM -6.43% | 833.33 nM -8.3% | 10000 nM -12.2%

CC(ONC(=O)c1cc(C(F)(F)F)cc(C(F)(F)F)c1)C(=O)Nc1ccc(Cl)cc1 (stereo not given)
inactive: 1 nM 1.52% | 8.33 nM -0.64% | 100 nM 0.05% | 833.33 nM -2.31% | 10000 nM 5.49%

Clc1ccc2c(N3CCN(CCCN4CCN(c5ccnc6cc(Cl)ccc56)CC4)CC3)ccnc2c1 [piperaquine-phosphate]
inactive: 1 nM -0.04% | 8.33 nM 1.25% | 100 nM -0.14% | 833.33 nM -1.37% | 10000 nM -2.6%

O=c1c2ccccc2oc2ccccc12 [xanthone]
inactive: 1 nM 1.22% | 8.33 nM 1.53% | 100 nM 1.84% | 833.33 nM -0.86% | 10000 nM -3.12%

CC(=O)NCC(=O)N1[C@@H]2CC[C@H]1c1ccc(Nc3ncc(C(F)(F)F)c(NC4CCC4)n3)cc12
inactive: 1 nM -2.51% | 8.33 nM -1.15% | 100 nM -2.99% | 833.33 nM -4.63% | 10000 nM -15.4%

CN1[C@H]2C[C@H](OC(=O)[C@H](CO)c3ccccc3)C[C@@H]1[C@@H](O)C2 [anisodamine]
inactive: 1 nM 1.04% | 8.33 nM 2.56% | 100 nM 3.99% | 833.33 nM 5.76% | 10000 nM 3.66%
